# Hits are enriched below; roughly 11% of the tested compounds scored in any of these assays.
# HEK293 tox – Cytotoxic Profiling in HEK 293 Cell Line of Diverse Libraries Using Quantitative High-Throughput Screening; HEK 293 viability, ATP luminescence (CellTiter-Glo), 48-72 h; Potency, µM (highest dose often 115 µM), without a hit: top-dose activity change, negative = cytotoxicity, actives largely listed as inhibitors; 6.6% of 94,000 active; AID 1345083, 2018; also: nearly all actives have a fitted effect of over 60% in size
#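 qHTS cytotoxicity; HEK 293, 250 cells/well; compound pinned; 48 or 72 hr, 37 degree Celsius, 5% CO2, 95% humidity; CellTiter-Glo, 10 min RT; luminescence (ATP).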
# 3T3 cytotox – Cytotoxic Profiling in NIH 3T3 Cell Line of Diverse Libraries Using Quantitative High-Throughput Screening; NIH 3T3 viability, CellTiter-Glo ATP luminescence, 48-72 h; Potency, µM (top dose mostly 96.7 µM), inactives show at the top dose activity change, negative = cytotoxicity, most hits filed as inhibitors; 4.3% of 94,000 active; AID 1345082, 2018; also: nearly all actives have a fitted effect of over 55% in size
#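 Cytotoxicity is measured as loss of cellular ATP: NIH 3T3 cells (400/well) are exposed to compound for 48 or 72 hr at 37 °C, then CellTiter-Glo luminescence is imaged after 10 min at room temperature.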
# FLuc inh – Firefly luciferase inhibition profiling of diverse chemical library using quantitative high-throughput screening; Luciferin 4-monooxygenase (Photinus pyralis), P08659; purified P. pyralis luciferase, luminescence, biochemical; Potency, µM (top dose mostly 115 µM), actives largely listed as inhibitors; 2.5% of 76,000 active; AID 1347043, 2019; also: nearly all actives have a fitted effect of over 65% in size
# Target sequence (P08659 whole entry, looked up): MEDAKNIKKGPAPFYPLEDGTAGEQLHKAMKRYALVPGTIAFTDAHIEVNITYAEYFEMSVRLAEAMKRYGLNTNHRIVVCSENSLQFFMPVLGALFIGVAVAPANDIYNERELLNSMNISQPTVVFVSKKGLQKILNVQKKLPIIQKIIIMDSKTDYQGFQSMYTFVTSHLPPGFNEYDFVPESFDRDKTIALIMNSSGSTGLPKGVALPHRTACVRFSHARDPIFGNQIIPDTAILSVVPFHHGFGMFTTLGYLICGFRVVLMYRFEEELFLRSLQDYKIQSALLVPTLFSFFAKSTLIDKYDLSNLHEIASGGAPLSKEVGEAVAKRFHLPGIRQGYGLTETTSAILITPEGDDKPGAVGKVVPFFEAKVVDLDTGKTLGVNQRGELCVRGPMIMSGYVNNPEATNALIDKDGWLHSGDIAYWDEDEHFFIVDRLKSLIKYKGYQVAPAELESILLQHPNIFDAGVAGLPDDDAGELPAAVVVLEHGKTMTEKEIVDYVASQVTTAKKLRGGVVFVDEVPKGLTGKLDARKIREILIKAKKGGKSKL
#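 Purified P. pyralis luciferase (10nM final) in 50mM Tris acetate pH 7.5, 10mM Mg acetate, 0.01% Tween-20, 0.05% BSA with 10uM D-luciferin and 10uM ATP. Compounds titrated qHTS. Luminescence imaged on CCD.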
# hNpr1 antagonist – Natriuretic polypeptide receptor (hNpr1) antagonism - Primary qHTS. Potency, µM (titrated, usually from 46.3 µM), inactives show top-dose activity change, negative = inhibition, hits mostly inhibitors. 1.6% of 76,000 active. Atrial natriuretic peptide receptor 1 (Homo sapiens), P16066. AID 1347048, 2019. HEK293 hNpr1 GloSensor cGMP, ANP-stimulated luminescence; calls by dose curve; also: nearly all actives have a fitted effect of over 60% in size
#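 Compound pre-incubated 30 min at room temperature on GloSensor-loaded HEK293 cells stably carrying hNpr1 and the pGS-40F cGMP biosensor. Stimulation uses hNppA at 0.1 nM final; luminescence is taken at baseline and 20 min post-agonist.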
# An asterisk follows results filed as active; i = inactive; u = inconclusive; x = no result shown; [ ] = dose if it differs, or a comment. Unless noted, calls follow the shape of the dose curve; as a rule, active = well fitted curve in the direction sought with a large enough effect; inconclusive = small, poorly fitted or top-dose-only effect, or another doubt; inactive = no such curve, though single readings can be large; an effect the other way counts as inactive or inconclusive. % is scaled to controls: 0 for no effect and ±100 for the full control effect; potency is read from the fitted curve at half-maximal effect.
SMILES,HEK293 tox,3T3 cytotox,FLuc inh,hNpr1 antagonist
Cc1ccc(NC(=O)Nc2ccc(C)n(CC(=O)Nc3ccccc3)c2=O)cc1,8%,i,0.79µM*,0%
O=C(Nc1ccccc1Cl)N1CCC(n2cc(C3CCCC3)nn2)CC1,u,-26%,i,0%
C[S+](=O)([O-])CCn1ncc2cc(OCc3cccc(-c4cccc(CO)c4)c3)ccc21,50µM*,u,u,u
OC[C@@H]1CN(Cc2cccc(F)c2)C[C@H]1c1nc(-c2ccncc2)no1,45µM*,-17%,i,-23%
CN(C)C[C@@H]1CN(Cc2ccncc2)C[C@H]1NC(=O)c1ccc(Cl)cc1,40µM*,u,i,-10%
C=CCNC(=O)N1CCC(O)(c2csc(CN3CCc4ccccc4C3)n2)CC1,u,-23%[174 µM],i,-3%[70.6 µM]
COCCn1nnnc1C1CC2(CCOCC2)C(=O)N1Cc1ccc(C)c(C)c1 (stereo not drawn),-6%,-21%,x,x
O=C(NC[C@H]1O[C@H](Cc2cc(-c3ccc(F)cc3)on2)CC[C@@H]1O)c1ccc(F)cc1,u,u,40µM*,16µM*
O=C(Nc1ccc2ncnc(N3CCCCC3)c2c1)c1c(F)cccc1Cl,50µM*,u,i,-7%
O=C1Nc2ccccc2CC12CCN(Cc1ccc(OC(F)(F)F)cc1)C2 (stereo not drawn),28µM*,u,i,u
O=C(O)c1ccc(CN2CC[C@@H](c3ccc4ccccc4c3)[C@H](O)C2)cc1,0%,i,i,0%
COc1ccc(NC(=O)c2ccc3oc(-c4ccccn4)nc3c2)cc1,u,-26%,x,x
CC(C)CNC(=O)c1ccc2nnc(C3CCCC3)n2c1,i,-9%[138 µM],x,x
COc1cccc(-c2ccc(C(=O)N3CCC(NC(=O)NC4CCCC4)CC3)cc2)c1,-23%,-32%,x,x
CC(=O)c1ccc(NC(=O)N2Cc3[nH]cnc3C[C@H]2c2nc(-c3ccc(F)cc3)no2)cc1,-1%,89µM*,u,-3%
CC(c1cccs1)N(C)C(=O)c1cccc(Cl)c1 (stereo not drawn),100µM*,-21%[138 µM],i,-2%[70.6 µM]
C[S+](=O)([O-])N1CCC(Cn2ccc3c(N4CCOCC4)nc(-c4cncnc4)cc32)CC1,-15%,u,i,-9%
Cc1ccc(S(=O)(=O)NC[C@H]2OC[C@@H](NC3CCNCC3)[C@@H]2O)cc1,i,i,i,0%
CSCC(=O)N[C@H]1CCN2C(=O)c3cc(-c4ccc(Cl)cc4)ccc3NC(=O)[C@H]12,u,u,u,-20%[70.6 µM]
C1=C(c2nc(-c3ccc(N4CCOCC4)cc3)cc3c2ccn3Cc2cccnc2)CCOC1,u,u,i,-2%
CC(=O)c1cccc(NC(=O)Cn2c(N3CCc4ccccc4C3)nc(C)cc2=O)c1,45µM*,u,i,-22%
COc1ccc(C(=O)N2CCC(n3cc(-c4nc(C(C)C)no4)nn3)C2)cc1OC (stereo not drawn),-8%,-15%,i,0%
CN(Cc1ccccc1)C(=O)c1cn2ccnc(-c3ccccc3)c2n1,u,-26%,i,-5%
COc1ccc(C)cc1NC(=O)Cn1cccc1-c1nc(-c2ccc3c(c2)OCO3)no1,u,40µM*,i,-7%
COCCCn1c(C)cnc1C1CCN(Cc2ccc(F)cc2F)C1 (stereo not drawn),-26%,-27%,i,2%
SMILES,HEK293 tox,3T3 cytotox,FLuc inh,hNpr1 antagonist
O=C(NC1CCCN(c2cc(-c3ccc(F)cc3)[nH]n2)C1)c1cc(F)ccc1F (stereo not drawn),45µM*,u,i,-21%
O=C(O)c1ccccc1CN1CCC2(Cc3ccccc3CNC2=O)C1 (stereo not drawn),i,i,x,x
O=C(NCc1ccccc1F)c1ccc2c(c1)CN(Cc1cccc(F)c1F)CCO2,u,u,i,6%
C1CC(Cc2noc(C3CCOCC3)n2)CN1 (stereo not drawn),79µM*,u,i,4%
CC1=C[C@@H](CN)[C@H](C(C)C)C[C@H]1Cc1nc2ccc(Cl)cc2[nH]1,50µM*,45µM*,i,-12%[70.6 µM]
COc1ccc(CC(=O)Nc2ccc3c(c2)CN(CCOc2ccccc2)C(=O)C(C)O3)cc1 (stereo not drawn),45µM*,u,i,-17%
O=C(O)CCn1ncc2cc(OCC3CCN(c4ncccn4)CC3)ccc21,-11%[172 µM],50µM*,63µM*,3%[70.6 µM]
Cn1ccc2c(C(=O)NCc3cccnc3)nc(-c3ccccc3C(F)(F)F)cc21,71µM*,45µM*,i,-3%[70.6 µM]
CN(C)C(=O)C1CCN(c2nccc(Nc3ccccc3F)n2)CC1,-25%,u,x,x
O=C(NCC1CC1)c1cc(C2CC2)nc2onc(C3CCCNC3)c12 (stereo not drawn),-6%,-13%,x,x
Cn1nc(C(=O)NC2CC2)c2c1CN(C(=O)Cc1cccc(F)c1)C2,-24%,-28%,x,x
COc1ccccc1-c1cc(NCc2ccncc2)c2onc(C)c2n1,u,u,i,0%[70.6 µM]
O=C(Nc1ccc(F)cc1)[C@@H]1C[C@@H](c2cccc(C(F)(F)F)c2)N(CC2CCOCC2)C1,u,25µM*,i,-18%
Cc1ccccc1-n1nc(C)c([C@H]2C=C[C@@H](OC(=O)NC(C)C)C2)c1C,u,25µM*,i,-13%[70.6 µM]
Cc1cc(=O)n(CC(=O)Nc2cccc(C#N)c2)c(N2CCc3ccccc3C2)n1,u,u,i,-5%
O=C(Cn1cccc1-c1nc(-c2ccc3c(c2)OCO3)no1)Nc1ccc2c(c1)OCCO2,u,i,i,-7%
CC(C)S(=O)(=O)N1CCN(c2ccc3nnc(C4CC4)n3n2)CC1,-11%,-29%,x,x
COc1ccc(-c2nnc(C[C@@H]3C[C@@H](C(C)C)[C@H](CN4CCN(c5ncccn5)CC4)C=C3C)o2)cc1,40µM*,u,i,-27%
CN(Cc1cccc(F)c1)C1CN(C(=O)OC(C)(C)C)C1,-7%[172 µM],-12%[138 µM],x,x
O=C(CCCc1ccccc1)N1CCC(C2CCNC2)CC1 (stereo not drawn),-19%,1%,35µM*,1%
COc1ccc(-c2[nH]nc3ncc(-c4ccc(C)cc4)nc23)cc1F,45µM*,40µM*,i,-4%[70.6 µM]
COc1ccc(OC)c(NC(=O)Nc2cccc(-c3ccc(N4CCCCC4)nn3)c2)c1,u,-22%,0.25µM*,13µM*
c1cncc(-c2ccnc3nc(CCC4CCCC4)nn23)c1,u,u,i,5%
Cc1ccc(C(=O)N2CCC(c3n[nH]c(=O)n3Cc3ccc(F)cc3)CC2)cc1C,u,-25%,i,-3%
O=C(NCCn1cccc1-c1nc(-c2ccccc2)no1)c1ccc(F)c(Cl)c1,45µM*,u,i,-14%
CC(C)CNC(=O)c1nc2sccn2c1-c1cccc(C(F)(F)F)c1,-10%,-32%,x,x
O=C(C1CCOCC1)N1CC(Oc2cccc(-c3nc(-c4ccccc4)no3)c2)C1,u,u,18µM*,4%

# Assay outcomes deposited in PubChem by National Center for Advancing Translational Sciences (NCATS).
